An excerpt weighted towards active compounds, which were near 4.4% of everything screened.
TIM10 inh: growth inhibitors of TIM10 yeast strain | AID 463195 | inhibition, % at 10 µM | actives 1.4% (n = 330,000) | S. cerevisiae TIM10 strain growth, BacTiter-Glo luminescence, 24 h;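 active = inhibition of 40% or more at the single tested concentration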;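 also: wild-type TIM10 isogenic control strain grown at permissive 25 °C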
tim10-1 inh: growth inhibitors of tim10-1 mutant yeast. actives 2.2% (n = 330,000). inhibition, % at 20 µM. S. cerevisiae tim10-1 ts strain growth, BacTiter-Glo, 24 h. AID 463190;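 active = inhibition of at least 40%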;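 also: mutant grown at 25 °C; 0% = DMSO wells with yeast and 100% = wells holding no yeast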
tim23-1 inh: tim23-1 yeast growth inhibition; S. cerevisiae tim23-1 growth, BacTiter-Glo luminescence, 24 h; inhibition, % at 20 µM; actives 1.3% (n = 330,000);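 active = growth inhibition of the mutant yeast at or above 50%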;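 also: temperature-sensitive mutant grown at 25 °C; plate controls were DMSO-treated mutant yeast for no effect and medium wells lacking yeast for full effect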
SKKanGAS inh: SKKanGAS growth inhibition; actives 1.3% (n = 300,000); inhibition, % at 7.5 µM; S. pyogenes SKKanGAS, kanamycin growth, BacTiter-Glo, 6 h; AID 1662;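 active = mean replicate score, as percent of positive control median, at least 50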;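 also: strain carries kanamycin resistance gene driven by streptokinase promoter and grows in 40 µg/ml kanamycin; loss of luminescence reflects streptokinase promoter inhibition or plain growth inhibition; 0% = median of DMSO wells and 100% = positive control at its reference dose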
PfHsp90 set2: growth inhibition of yeast expressing Plasmodium Hsp90. actives 0.32% (n = 310,000). inhibition, % at 9.4 µM. AID 504621. S. cerevisiae expressing PfHsp90, BacTiter-Glo ATP, 48 h; yeast lacking PDR1 and PDR3 efflux regulators;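 active = every replicate shows inhibition above about 80%, whatever the replicate mean, limit read from the data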;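 also: 0% = DMSO neutral controls and 100% = 20 µM radicicol positive controls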
An asterisk follows results filed as active; u = inconclusive; x = not tested or not shown.

SMILES	TIM10 inh	tim10-1 inh	tim23-1 inh	SKKanGAS inh	PfHsp90 set2
CC1CCN(c2nc(N3CCCCC3)nc(N3CCCCC3)n2)CC1	1	-10	0	56*	10
Cc1n[nH]c(C)c1CCCOc1ccccc1	-33	5	-13	u	-14
CCCS/C(N)=N/N=C/c1cc(C)ccc1O	8	27	44	1	28
c1ccc(-c2nnc(-c3c[nH]c4ccccc34)nc2-c2ccccc2)cc1	18	24	29	65*	-48
Cc1cccc(C(=O)NC(C(=O)Nc2cccc(S(=O)(=O)N3CCCC3)c2)C(C)C)c1 (centres undefined)	11	13	18	x	13
N#CC1=C(N)OC2=C(C(=O)CC(c3ccccc3)C2)C1c1ccc2c(c1)OCO2 (centres undefined)	19	32	32	2	26
COc1ccc(-c2nnc(NC(=O)c3ccc(S(=O)(=O)N4CCCc5ccccc54)cc3)o2)cc1	17	38	-1	94*	17
CCC(=O)Nc1ccc(-c2ccc(NC(=O)CC)c(OC)c2)cc1OC	19	10	19	-11	-1
CCCCCCC(=O)N1C/C=C\C(c2ccc(OC)cc2)N(Cc2ccc(F)cc2)C(=O)[C@H]1Cc1ccccc1 (some centres undefined)	4	1	18	31	x
COCc1cc(=O)[nH]c(Nc2nc3ccccc3o2)n1	5	8	0	53*	-12
Cc1ccc(-c2cc(-c3ccccc3)no2)c(O)c1	x	x	x	5	-7
O=C(Nc1nnc(-c2ccc(Cl)cc2)o1)c1cccc(N2C(=O)CCC2=O)c1	-9	22	10	70*	-109
CC(C)=CCc1c(O)cc2oc3c(CC=C(C)C)c(O)c(O)c(CC=C(C)C)c3c(=O)c2c1O	-4	13	15	101*	13
CCOc1cccc(CN(CC)CC2CCCN(CCc3cccc(OC)c3)C2)c1O (centres undefined)	-202	-81	-55	6	-3
CN(C)CCC1(C2=CCCC2)CC/C(=C/c2ccc(Cl)cc2)C1=O (centres undefined)	x	x	x	x	-16
Cc1c(Cl)cnn1CC(=O)NC1C(=O)N2C(C(=O)O)=C(CSc3nnnn3C)CSC12 (centres undefined)	18	0	4	120*	-3
Cc1ccc(NC(=O)c2ccccc2NS(=O)(=O)c2ccc(Cl)s2)cc1S(=O)(=O)N1CCOCC1	-5	15	16	38	5
Cc1ccc(/C=C2\SC(=S)N(CCCC(=O)NC3CCCC3)C2=O)cc1	5	19	5	-4	-6
CC[N+](C)(C)CC/C=C1/c2ccccc2Sc2ccc(Cl)cc21	-13	11	-10	7	x
COc1cccc(-c2nnc(NC(=O)c3ccc4ncsc4c3)o2)c1	24	21	10	69*	-57
CCN(CC)CCCNC1=C(Cl)C(=O)c2ccccc2C1=O	1	17	8	11	x
COCCOC(=O)c1c(C)nc(SCC(=O)Nc2cccc3ccccc23)c(C#N)c1-c1ccco1	9	33	17	50*	1
CCCOC(=O)c1ccc(Oc2c(-c3ccc(OC)cc3O)n[nH]c2C)cc1	16	24	20	61*	2
COc1cccc(/C=C2/Sc3ccc(C(=O)NCCN4CCCC4)cc3NC2=O)c1	-1	21	15	-6	7
Cc1noc(C)c1COc1ccccc1C(=O)N(C)CC(=O)Nc1ccc(F)c(F)c1F	-5	10	6	x	-4
SMILES	TIM10 inh	tim10-1 inh	tim23-1 inh	SKKanGAS inh	PfHsp90 set2
CC(C)(C)OC(=O)C[C@H]1C/C=C\C[C@H](CC(=O)NCCO)C(=O)N[C@@H](c2ccccc2)COC1=O	-1	-13	-3	x	5
CC1CCN(S(=O)(=O)c2ccc3c(c2)CCN3C(=O)C2CCC2)CC1	20	22	21	-3	-22
Cc1nn(Cc2ccc(C(=O)N/N=C/c3ccncc3)o2)c(C)c1Cl	-3	-12	-8	2	14
COc1ccc(CNc2nc3c(c(=O)n(Cc4ccc(Br)cc4)c(=O)n3C)n2C)cc1	24	21	17	54*	-40
COc1cc(NC(=O)CSc2nnc(-c3ccncc3)o2)cc(OC)c1OC	2	-19	4	-1	-1
Cc1ccc(/C=[N+](/C)[O-])cc1	-6	7	7	7	5
COc1ccc(/C=C2/C(=O)N(c3nc4ccccc4s3)N=C2CSc2ccc(Cl)cc2)cc1	10	9	9	68*	5
COc1cccc(/C=C2/SC(=S)N(CC(=O)NNC(=O)c3ccccc3O)C2=O)c1	25	-6	1	98*	0
COc1cc(C(=O)N/N=C/c2ccc3c(c2)c2ccccc2n3C)ccc1O	-9	-12	-7	51*	-1
Cc1nn(-c2ccccc2)c(C)c1-c1nnc(-c2c(C)nn(-c3ccccc3)c2C)o1	-24	-13	-8	57*	-8

High-throughput results as filed in PubChem BioAssay.
